# Reference: PubChem BioAssay
# The source made the active and inactive calls. Unless noted, how the calls were made is not given here.
# Tests used:
# [1] = kinase inhibitors against Plasmodium liver-stage infection, cell-based, known kinase inhibitor set, luminescence, hepatoma host viability (AID 624392); details: Plasmodium liver stage in hepatoma cells, luciferase luminescence, concentration not given here; liver cell % of control: measured here: host liver cell viability; parasite % of control: stronger effect = lower value;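 further: infected cells incubated roughly two days before readout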
# [2] = modulators of glucocorticoid suppression of NF-kB, cell-based, luciferase, IL-1B stimulus, dexamethasone (AID 624486); details: NF-kB luciferase reporter, IL-1B + dexamethasone, luminescence; percent of negative control (+Dex): actives lie on both sides, concentration not given here; z-score: measured here: IL-1B alone, no Dex;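 on percent of negative control (+Dex): 100% = mean signal of vehicle control wells on the plate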
# [3] = kinase inhibitors altering Pseudomonas killing of worms, whole organism (AID 651566);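 further: tested at 14 µM; sign flipped so higher z means a lower ratio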; details: C. elegans killed by P. aeruginosa, survival ratio
# [4] = activators of macrophage pro-inflammatory response, cell-based, murine, luminescence (AID 652131); details: murine macrophage pro-inflammatory reporter, stronger effect = higher value
# [5] = IRF3 reporter activation in THP-1 macrophages, cell-based, PMA-stimulated THP-1, luminescence (AID 1053176); details: PMA-differentiated THP-1, IRF3 reporter luminescence; stronger effect = higher value
# [6] = survival rescue of mitochondrial mutant cells in low glucose, primary screen, MELAS cybrids, Rieske KO mouse fibroblasts, CellTiter-Glo (AID 1508586;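 active means mean z-score across replicates of 1.96 or higher in either the MELAS or the Rieske mutant cell line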;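 further: z relative to plate mean and SD of compound and empty wells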)
# [7] = stimulators of nuclear beta-catenin in C2C12, primary screen, imaging, WNT3A-conditioned medium, mouse C2C12, NPC library (AID 1117326; in the data active means nuclear beta-catenin stimulation mostly above about 4.2%, no sharp cut-off; inactive means mostly below about 10%); details: stronger effect = higher value
# [8] = stimulators of insulin release from INS-1E, primary screen, cell-based, 5 mM glucose, NPC library (AID 1117329;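 active means compound raises insulin release from rat beta cells at 5 mM glucose, no numeric limit stated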); details: rat INS-1E insulin secretion, at 10 µM, stronger effect = higher value
# [9] = growth inhibition of GSK3B-pretreated HCT116 cells – cell-based, CellTiter-Glo, 0.2 to 20 µM (AID 1117336;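 active means compounds lowering colon cancer cell viability after pretreatment blocking the GSK3B kinase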); details: HCT116 viability after GSK3B inhibitor, at 20 µM, stronger effect = higher value
# [10] = inhibition of endothelial tube formation, primary screen, imaging, VEGF stimulated, CD31 staining, tube area, NPC library (AID 1117340;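 active means compound that reduces growth-factor-driven endothelial tube area in a mixed cell culture, no cutoff stated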); details: VEGF-stimulated ADSC/ECFC co-culture, at 10 µM, stronger effect = higher value
# [11] = glucagon-like peptide 1 release enhancers, primary assay, NCI-H716 cell line, NPC library (AID 1117341;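 active means compound raises GLP1 secretion from the human gut endocrine cells, with no numeric limit stated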); details: NCI-H716 cells, at 10 µM, stronger effect = higher value
# [12] = HCT116 colon cancer cell growth inhibition, primary screen, CellTiter-Glo luminescence, NPC library (AID 1117342;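 active means compounds that lower survival of HCT116 colon cancer cells in the luminescence readout, no numeric limit stated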); details: at 20 µM (top of the series)
# [13] = CellTiter-Glo luminescent readout of SW480 viability loss, NPC library primary (AID 1117343;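 active means compounds that lower viability of the colon cancer cells in the luminescence readout, with no numeric limit stated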); details: CellTiter-Glo luminescence; at 20 µM (top of the series)
# [14] = decreased DLD-1 cellular survival, CellTiter-Glo luminescent readout, NPC compound collection, primary HTS (AID 1117346;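 active means compounds that lower survival of DLD-1 colon cancer cells in the luminescence readout, no cutoff given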); details: DLD-1 viability, CellTiter-Glo luminescence; at 20 µM (top of the series)
# [15] = MELAS cybrid survival, CellTiter-Glo 48 h, stronger effect = higher value
# [16] = Rieske KO mouse fibroblast survival, CellTiter-Glo 72 h
Compound,liver cell % of control [1] [%],parasite % of control [1],percent of negative control (+Dex) [2],z-score [2],z-score [3],z-score [4],fraction signal [5],"z-score [6, 15]","z-score [6, 16]",nuclear beta-catenin stimulation ([7]; at 10 µM),"nuclear beta-catenin stimulation ([7]; stimulation, at 2 µM) [%]",insulin secretion stimulation [8],viability decrease [9],tube area decrease [10],GLP1 secretion stimulation [11],inhibition of viability [12],viability decrease (inhibition) [13],viability decrease (inhibition) [14]
NC(=O)CCc1ccccc1Oc1nccc(-c2c(-c3ccc(F)cc3)ncn2C2CCNCC2)n1,91.6,151% (inactive),95.5% (inactive),0.275,0.875 (inactive),0.861 (inactive),-0.0055 (inactive),-0.2 (inactive),-0.462,–,–,–,–,–,–,–,–,–
CS(=O)(=O)CCN(CC#N)Cc1ccc(-c2ccc3ncnc(Nc4ccc(OCc5cccc(F)c5)c(Cl)c4)c3c2)o1,98.1,143% (inactive),82% (inactive),-0.4,0.225 (inactive),0.25 (inactive),0.001 (inactive),-0.391 (inactive),-0.288,–,–,–,–,–,–,–,–,–
Cc1ccc(NC(=O)c2ccnc(N3CCOCC3)c2)cc1-c1ccc(C(=O)NCC2CC2)cc1,100,95.1% (inactive),102% (inactive),1.12,0.01 (inactive),-0.216 (inactive),-0.0075 (inactive),-0.365 (inactive),-0.395,–,–,–,–,–,–,–,–,–
COC(=O)C1=C(C)NC(C)=C(C(=O)OCCc2ccc(N3CCN(C(c4ccccc4)c4ccccc4)CC3)cc2)C1c1cccc([N+](=O)[O-])c1 (stereo not drawn),–,–,–,–,–,–,–,–,–,2.5% (inactive),0.7,0% (inactive),14.1% (inactive),44.2% (active),-3.4% (inactive),32.3% (inactive),39.1% (inactive),-1.2% (inactive)
CCCc1c2oc(C(=O)O)cc(=O)c2cc2c(=O)cc(C(=O)O)n(CC)c12,–,–,–,–,–,–,–,–,–,-1.6% (inactive),-1,2.6% (inactive),7.4% (inactive),-19.4% (inactive),-2.3% (inactive),18.2% (inactive),34.6% (inactive),15.2% (inactive)
CC(C)C[C@@H](N)C(=O)O,–,–,–,–,–,–,–,–,–,3.4% (inactive),1.7,-0.8% (inactive),-7.15% (inactive),11.2% (inactive),0.3% (inactive),9.1% (inactive),3.6% (inactive),-1.8% (inactive)
CCN(CC)C(=O)[C@]1(c2ccccc2)C[C@H]1CN,–,–,–,–,–,–,–,–,–,-2.4% (inactive),-0.9,10.5% (inactive),-13.1% (inactive),-15.6% (inactive),3.7% (inactive),-3.6% (inactive),7% (inactive),3.4% (inactive)
[O-][n+]1ccccc1SSc1cccc[n+]1[O-],–,–,–,–,–,–,–,–,–,78.1% (active),34,-0.2% (inactive),51% (active),103% (active),15.1% (inactive),51.9% (active),-68.5% (inactive),1.15% (inactive)
Fc1ccc(-c2ncn(C3CCNCC3)c2-c2ccnc(Oc3ccc(Cl)cc3)n2)cc1,79.3,63.5% (inactive),103% (inactive),0.58,0.16 (inactive),-0.186 (inactive),-0.006 (inactive),0.00888 (inactive),-0.374,–,–,–,–,–,–,–,–,–
O=C1NC(=O)C(c2ccccc2Cl)=C1Nc1cc(Cl)c(O)c(Cl)c1,90.9,128% (inactive),95.5% (inactive),0.49,-0.07 (inactive),0.319 (inactive),-0.002 (inactive),-0.0492 (inactive),-0.159,–,–,–,–,–,–,–,–,–
N#CCC(=O)NN,–,–,–,–,–,–,–,–,–,0.4% (inactive),2.7,-0.7% (inactive),4.45% (inactive),0.1% (inactive),-0.8% (inactive),1.9% (inactive),13.4% (inactive),4.5% (inactive)
O=C(O)C(Cc1cc(I)c(O)c(I)c1)c1ccccc1 (stereo not drawn),–,–,–,–,–,–,–,–,–,1.5% (inactive),0.8,-0.6% (inactive),36.8% (inactive),-29.6% (inactive),-0.7% (inactive),40.4% (inactive),50.4% (active),14.4% (inactive)
C[C@H]1NCc2cc(-c3ccc4c(=O)c(C(=O)O)cn(C5CC5)c4c3OC(F)F)ccc21,–,–,–,–,–,–,–,–,–,4.5% (inactive),1.3,0.3% (inactive),2.4% (inactive),9.5% (inactive),-0.7% (inactive),20.1% (inactive),-3.4% (inactive),2.9% (inactive)
Cc1cccc(N(C)C(=S)Oc2ccc3c(c2)CCC3)c1,–,–,–,–,–,–,–,–,–,0% (inactive),-1.8,3.9% (inactive),33.9% (inactive),-13.8% (inactive),-4.7% (inactive),55.5% (active),42.6% (inactive),55.5% (active)
COc1ccccc1C1=C(Nc2ccccc2)C(=O)NC1=O,112,110% (inactive),102% (inactive),0.775,-0.36 (inactive),-0.103 (inactive),-0.012 (inactive),-1.08 (inactive),-0.271,–,–,–,–,–,–,–,–,–
COc1ccc2ncn(-c3cc(O[C@H](C)c4ccccc4Cl)c(C(N)=O)s3)c2c1,108,124% (inactive),77.5% (inactive),-2.52,0.63 (inactive),-1.39 (inactive),-0.0045 (inactive),-0.983 (inactive),0.0827,–,–,–,–,–,–,–,–,–
Cc1cccc(Oc2nccc(-c3c(-c4ccc(F)cc4)ncn3C3CCNCC3)n2)c1C,58.8,99.5% (inactive),104% (inactive),0.6,-0.775 (inactive),8.3 (active),-0.0055 (inactive),-0.134 (inactive),-0.269,–,–,–,–,–,–,–,–,–
O=S(=O)(O)c1ccc2nc(-c3ccccc3)[nH]c2c1,–,–,–,–,–,–,–,–,–,0.1% (inactive),0.5,-0.6% (inactive),5.35% (inactive),-26.3% (inactive),1.9% (inactive),6.9% (inactive),10.6% (inactive),-0.25% (inactive)
Fc1ccc(-c2ncn(C3CCNCC3)c2-c2ccnc(Oc3ccc(F)c(F)c3)n2)cc1,83,166% (inactive),106% (inactive),1.34,0.595 (inactive),0.167 (inactive),0.003 (inactive),-0.134 (inactive),-0.514,–,–,–,–,–,–,–,–,–
N#Cc1c(NC(=O)c2ccc(F)c3ccccc23)sc2c1CCCC2,93.8,163% (inactive),118% (inactive),0.625,1.47 (inactive),-1.25 (inactive),0.0065 (inactive),-0.605 (inactive),0.108,–,–,–,–,–,–,–,–,–
Fc1ccc(-c2ncn(C3CCNCC3)c2-c2ccnc(Oc3ccccc3)n2)cc1,73.1,120% (inactive),102% (inactive),0.6,0.255 (inactive),0.32 (inactive),-0.004 (inactive),-0.224 (inactive),-0.286,–,–,–,–,–,–,–,–,–
CCCCCCCCCCCCCC(=O)OC(C)C,–,–,–,–,–,–,–,–,–,1.2% (inactive),-0.6,0.9% (inactive),-8.2% (inactive),-9.5% (inactive),-0.1% (inactive),8.25% (inactive),7.7% (inactive),24.3% (inactive)
